For 66 molecules, activation results are on record in PubChem BioAssay AID1777 (Sanford-Burnham Center for Chemical Genomics, 2009).

Out of some 280,000 compounds screened, about 50 (0.02%) were called active. The sample as a whole holds a higher share of actives than the screen did. Measured potencies and affinities stand elsewhere. Unmarked numbers belong to inactive results. No stated cut-off is given here; in the data, active means activation above about 50% (passing the limit was not always enough); inactive means the rest.

In the experiment the target is Kappa-type opioid receptor (Homo sapiens) (UniProt P41145). Kind of experiment: kappa opioid receptor activators – cell-based, luminescence, uHTS, primary screen (AID 1777). The settings on record: KOR beta-arrestin recruitment, at 10 µM, hits give high values. Background: Arrestin recruitment assays detect the binding of arrestin to an activated receptor.
Chain of Kappa-type opioid receptor (Homo sapiens) (P41145 whole entry, looked up): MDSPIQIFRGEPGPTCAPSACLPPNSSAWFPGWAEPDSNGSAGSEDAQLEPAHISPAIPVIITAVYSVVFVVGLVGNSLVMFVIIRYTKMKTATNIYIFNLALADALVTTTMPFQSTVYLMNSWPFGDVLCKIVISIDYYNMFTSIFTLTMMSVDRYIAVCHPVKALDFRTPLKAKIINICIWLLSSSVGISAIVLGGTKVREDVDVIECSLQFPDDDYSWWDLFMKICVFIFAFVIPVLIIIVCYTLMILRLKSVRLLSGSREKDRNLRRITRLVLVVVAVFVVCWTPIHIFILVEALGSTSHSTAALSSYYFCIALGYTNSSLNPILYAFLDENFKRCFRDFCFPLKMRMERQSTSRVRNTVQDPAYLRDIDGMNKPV
For `CC[n+]1c(-c2ccc(C)cc2)csc1Nc1c(C)n(C)n(-c2ccccc2)c1=O`, the activation was -4.9%.
Then `O=C(c1ccc(Cl)cc1)N(Cc1ccccc1F)N1C(=O)CCCC1=O`, with -0.9%; and `Cc1cccc(N2CCN(C(=O)C(Cc3ccccc3)n3cccc3)CC2)c1C` (stereo unspecified), with 81%; and `O=C(NCc1ccccc1)c1ccc(N2C(=O)C3CCCCC3C2=O)cc1` (stereo unspecified), with -2.4%.
Then `COc1ccc(OC)c(NC(=O)c2ccc(CSc3ncccn3)cc2)c1`, with -7.7%; and `Cc1cccc(C)c1NC(=O)C1(N(C(=O)c2ccccn2)c2ccc(O)cc2)CCCCC1`, with -0.3%.
As for `CCn1c(=O)c(-c2cc(=O)[nH][nH]2)c(O)c2ccccc21`, the figure is 2.3%.
As to `COC(=O)c1ccc(NC(=S)N(Cc2cccnc2)Cc2ccco2)cc1`, the activation was -0.8%.
As to `Cc1ccc(O)c(C(=O)c2cnn(C(=O)COc3ccc(Cl)cc3)c2)c1`, the activation was 0.1%.
Then `CCOC(=O)Cn1cnc2c(nnn2-c2ccccc2)c1=O`, with -1%.
As for `Cc1cccc2cc(CN(Cc3cccs3)C3(c4nnnn4C4CCCC4)CCCC3)c(=O)[nH]c12`, the figure is 9.6%.
As for `CCC(C)(C(=O)NC1CCCC1)N(Cc1cccs1)C(C)=O` (stereo unspecified), the figure is -2.2%; as for `O=C(c1ccc([N+](=O)[O-])cc1)N(Cc1ccc(Cl)cc1Cl)N1C(=O)CCCC1=O`, -0.8%.
In the case of `O=C(c1ccc(=O)[nH]c1)N(Cc1cccs1)C1(C(=O)NC2CCCC2)CCCCC1`, the activation was 5.3%.
Then `CCn1c(=O)c(C2=NS(=O)(=O)c3ccccc3N2)c(O)c2ccccc21`, with 54.2% (active); and `NC1=NC(c2cn[nH]c2-c2ccc(F)cc2)n2c(nc3ccccc32)N1` (stereo unspecified), with 0.5%; and `Clc1cccc(CSc2nnc(-c3cccnc3)n2Cc2ccco2)c1`, with -4.9%.
As for `COc1ccc(-n2c(C)cc(C(=O)COc3ccc(-n4cnnn4)cc3)c2C)cc1`, the figure is 3.1%; as for `CN=C1SC(CC(=O)Nc2ccccc2F)C(=O)N1/N=C/c1ccc(O)c(OC)c1` (stereo unspecified), 14.6%.
On to `Cc1ccc(-n2nnc3c(=O)n(CC(=O)c4ccccc4)cnc32)cc1`, for which the activation is 4.2%.
As for `Cc1ccc(N2C(=O)C(c3c(C)[nH]n(-c4ccccc4)c3=O)(C(F)(F)F)C3=C2CC(C)(C)CC3=O)cc1` (stereo unspecified), the figure is -2.8%; as for `CCc1ccccc1NC(=O)c1cccc(N2C(=O)C3C4CCC(C4)C3C2=O)c1` (stereo unspecified), 3.3%; as for `Cc1ccc(O)c(N=Nc2ccc(S(=O)(=O)N3CCCC3)cc2)c1`, -0.2%.
Then `O=C(c1cnccn1)N(Cc1cccs1)C1(C(=O)NC2CCCC2)CCCCC1`, with 30.1%; and `Cn1c(=O)c2c([nH]c(OCc3ccc(Cl)cc3Cl)[n+]2Cc2ccc(F)cc2)n(C)c1=O`, with 6.8%.
Then `CN(C)S(=O)(=O)c1ccc(NC(=O)N2CCN(c3ccccc3)CC2)cc1`, with 22.3%; and `CCC(C)(C(=O)NC1CCCC1)N(Cc1cccs1)C(=O)Cc1cccs1` (stereo unspecified), with -0.9%.
As to `CCCC(=O)NC(c1ccc(Cl)cc1Cl)c1ccc2cccnc2c1O` (stereo unspecified), the activation is -5.3%.
Then `CCOc1ccc(-n2nnc3c(=O)n(CC(=O)c4ccccc4)cnc32)cc1`, with 52.9% (active); and `O=C(NC1CCCCC1)c1ccc(S(=O)(=O)N2CCOCC2)cc1`, with 2%; and `O=C(CSc1nnc(CNC(=O)c2c(F)cccc2F)o1)c1ccccc1`, with 4.5%.
For the molecule `COc1ccc(NC2=NCCCCC2)cc1`, the activation is -4.3%.
As for `CCNS(=O)(=O)c1ccc(CCC(=O)Nc2ccccc2C(=O)OC)cc1`, the figure is -1.4%.
As for `COc1ccc(N2CCN(S(=O)(=O)CCNC(=O)COc3ccccc3OC)CC2)cc1`, the figure is -4.1%; as for `COc1ccc(OCC(=O)NNC(=O)C2CCCO2)cc1` (stereo unspecified), 8.8%; as for `O=C(NCC1CCCO1)C1CCCN(S(=O)(=O)c2ccc(Br)cc2)C1` (stereo unspecified), 0.4%.
Consider `O=c1[nH]cc(S(=O)(=O)NCc2ccccc2)c(=O)[nH]1`, for which the activation was -1.3%.
As to `CC(Nc1cccnc1)=C(C#N)C#N`, the activation was -7.7%.
Then `CCN(CC)CCNc1nc(C(F)(F)F)nc2c1nnn2Cc1ccccc1`, with -3.1%; and `CCC(C)(C(=O)NC1CCCCC1)N(Cc1ccco1)C(=O)c1ccc2c(c1)OCO2` (stereo unspecified), with 1.2%; and `Clc1ccccc1CSc1nnc(-c2ccccn2)n1Cc1ccco1`, with 31.6%.
With `CC1CCCN(C(=S)Nc2ccc(S(=O)(=O)N3CCCCC3)cc2)C1` (stereo unspecified), the activation was -0.4%.
Then `O=C(CSc1nc2ccc([N+](=O)[O-])cc2s1)c1ccc2ccccc2c1`, with 57.8% (active); and `CC(=O)N(Cc1ccco1)C1(C(=O)NC2CCCC2)CCCCC1`, with -1%.
Then `CCC(C)(C(=O)NC1CCCCC1)N(Cc1ccco1)C(=O)CNC(=O)c1ccccc1` (stereo unspecified), with 1.6%; and `O=C1C2ON(c3ccccc3)C(c3cccnc3)C2C(=O)N1c1ccccc1` (stereo unspecified), with -3.9%; and `CCCCN(C(=O)c1cc(CC)c(C)s1)c1c(N)n(CC(C)C)c(=O)[nH]c1=O`, with -0.3%.
With `C=CCSc1nc(C)c(CCC(C)C)c(=O)[nH]1`, the activation is -2.2%.
As for `O=C(CCCCCBr)N1CCC(CC2CC(c3ccc(Cl)cc3)=NO2)(C(=O)NCC2CCCCC2)CC1` (stereo unspecified), the figure is -0.1%.
As for `Cc1ccc(N2CC(C(=O)N3CCCCCC3)CC2=O)cc1` (stereo unspecified), the figure is 1.5%; as for `O=C(Cc1cccs1)N(Cc1cccs1)C1(C(=O)NC2CCCCC2)CCCCC1`, -1.5%.
As for `CCCCN(Cc1cc2cc(OC)ccc2[nH]c1=O)C(=O)c1ccccn1`, the figure is 40.3%; as for `COc1cc(/C=N/Nc2ccc(C(F)(F)F)cn2)cc(OC)c1O`, -5%; as for `COc1ccc(CCN2C(=O)CSC2=Nc2ccc(C)cc2C)cc1OC`, 9.8%.
`O=C(C(Cc1ccccc1)n1cccc1)N1CCN(c2ccccc2)CC1` (stereo unspecified): the activation was -3.7%.
Then `CCOC(=O)c1ccccc1N/C=C1\CCCC1=O`, with 0.9%; and `Cc1ccccc1NC(=S)N(Cc1cccs1)C1CCCCC1`, with -6.5%; and `C(=C\c1ccccc1)/CSc1nnc(-c2ccccc2)n1Cc1ccco1`, with 3.8%.
As for `CC(=O)c1sc(N/N=C\c2ccc(Br)cc2)nc1C`, the figure is 3.5%; as for `CCCn1c(-c2cccs2)nc2nc3ccccc3nc21`, 13.8%.
Then `CCn1c(=O)c(-c2ccccc2)c(O)c2ccccc21`, with 1.3%; and `Cc1cccc(N2CCN(C(=O)c3cccc(N4CCCC4=O)c3)CC2)c1C`, with -3.4%.
Turning to `Cc1cccc(C)c1NC(=O)C1(N(Cc2ccco2)C(=O)Cn2nnnc2N)CCCCC1`, the activation is -0.3%.
Then `CCC(c1nnnn1C1CCCC1)N(Cc1cccs1)Cc1cc2cc(C)ccc2[nH]c1=O` (stereo unspecified), with 3.2%; and `CCOC(=O)CSc1nnc2n(Cc3ccccc3)c(=O)c3c4c(sc3n12)CCC4`, with -9.3%.
Then `O=C(NCC1CCCO1)C1CC(=O)N(c2cccc(Cl)c2)C1` (stereo unspecified), with 5.7%.
